PubChem BioAssay (EPA / NIEHS)
Inconclusive results are not listed. The source made the active and inactive calls. Rule for the calls, unless noted: active = hit-call score of the fitted dose curve at least 0.9, where 1 is the maximum; inactive = score below 0.9.

Assays:
[1] = ATG_PBREM_CIS: Attagene CIS-FACTORIAL HepG2 Assay for human Phenobarbital-responsive Enhancer Module (PBREM) (AID 2282955); conditions: HepG2 PBREM cis-reporter, Attagene multiplexed transcription; actives raise or lower the signal
Procedure, shortened: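 After a 24 h incubation with test chemical, transfected HepG2 cells yield total RNA; reporter-specific RT-PCR products are fluorescently labelled, HpaI-digested and resolved by capillary electrophoresis against ROX size standards.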

[2] = biological target: Paired box protein Pax-6 (Homo sapiens) (UniProt P26367); test: ATG_Pax6_CIS: Attagene CIS-FACTORIAL HepG2 Assay for human Paired Box 6 (PAX6) (AID 2282956); conditions: HepG2 CIS-FACTORIAL PAX6 reporter transcription, RNA readout; actives raise or lower the signal
Procedure, shortened: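 Fluorescent RT-PCR products separated by capillary electrophoresis report PAX6-linked promoter mRNA in HepG2 cells 24 h post-dose. Curves fitted bidirectionally, DMSO as negative control.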

[3] = ATG_PXRE_CIS: Attagene CIS-FACTORIAL HepG2 Assay for human Pregnane X Receptor Element (PXRE) (AID 2282957); conditions: HepG2 Attagene CIS-FACTORIAL PXRE reporter, mRNA; actives raise or lower the signal
Procedure, shortened: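 Reporter transcripts under endogenous PXR-responsive cis-regulation quantified from total RNA of transfected HepG2 cells 24 h post-dosing, via RT-PCR with fluorescent primer extension and capillary electrophoresis. Gain or loss of signal fitted against DMSO baseline.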

[4] = ATG_PPRE_CIS: Attagene CIS-FACTORIAL HepG2 Assay for human Peroxisome Proliferator-activated Response Element (PPRE) (AID 2282958); conditions: HepG2 PPRE cis-element reporter, Attagene transcription factor profiling; actives raise or lower the signal
Procedure, shortened: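 Multiplexed reporter transcription units under cis-regulatory promoters were transfected into HepG2 cells to capture endogenous factor activity. A 24 h incubation preceded RNA isolation and fluorescent RT-PCR fragment analysis.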

[5] = ATG_RORE_CIS: Attagene CIS-FACTORIAL HepG2 Assay for human RAR-related Orphan Receptor Element (RORE) (AID 2282959); conditions: HepG2 Attagene cis-factorial RORE reporter, mRNA; actives raise or lower the signal
Procedure, shortened: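 Fluorescence intensity of reporter-specific cDNA fragments, separated by capillary electrophoresis, gives the signal. Source: HepG2 liver cells transiently transfected with cis-element reporters and exposed 24 h; DMSO-normalized bidirectional fit.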

[6] = ATG_Sox_CIS: Attagene CIS-FACTORIAL HepG2 Assay for human SRY-box transcription factor (SOX) (AID 2282960); conditions: HepG2 Attagene cis-factorial SOX reporter, mRNA; actives raise or lower the signal
Procedure, shortened: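 After 24 h of chemical treatment, transfected HepG2 reporter cells are lysed for total RNA. Transcript levels come from RT-PCR with labelled primer extension and capillary electrophoresis, analysed bidirectionally versus DMSO.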

[7] = biological target: Transcription factor Sp1 (Homo sapiens) (UniProt P08047); test: ATG_Sp1_CIS: Attagene CIS-FACTORIAL HepG2 Assay for human Specificity Protein 1 (Sp1) (AID 2282961); conditions: HepG2 Sp1 cis-reporter transcription, actives raise or lower the signal
Procedure, shortened: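 Sp1-driven reporter mRNA, read as capillary electrophoresis fluorescence after RT-PCR, in transiently transfected HepG2 cells dosed for 24 h; signal change in either direction relative to DMSO.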

[8] = ATG_SREBP_CIS: Attagene CIS-FACTORIAL HepG2 Assay for human Sterol Regulatory Element Binding (SREBP) (AID 2282962); conditions: HepG2 Attagene cis-factorial SREBP reporter, mRNA; actives raise or lower the signal
Procedure, shortened: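 Endogenous factor activity is measured in HepG2 through multiplexed reporter units under cis-element control. Following a 24 h incubation, reporter transcripts are reverse-transcribed, PCR-amplified and sized by capillary electrophoresis; activity is fitted in both directions relative to DMSO.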

[9] = biological target: Signal transducer and activator of transcription 3 (Homo sapiens) (UniProt P40763); test: ATG_STAT3_CIS: Attagene CIS-FACTORIAL HepG2 Assay for human Signal Transducer and Activator of Transcription 3 (STAT3) (AID 2282963); conditions: HepG2, Attagene cis-factorial STAT3 reporter transcription; actives raise or lower the signal
Procedure, shortened: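 HepG2, MRTU-transfected, 24 h dosing. RNA → RT → PCR → FAM label → HpaI → CE. Bidirectional fit vs DMSO.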

[10] = ATG_TA_CIS: Attagene CIS-FACTORIAL HepG2 Assay for human TA Basal Promoter (AID 2282964); conditions: HepG2 Attagene CIS-factorial TA basal promoter reporter; actives raise or lower the signal
Procedure, shortened: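 Steps: transfect HepG2 with MRTUs; dose 24 h; isolate RNA, DNase-treat, reverse-transcribe; PCR and FAM-label reporter cDNA; digest with HpaI 2h at 37 C; run capillary electrophoresis. Activity fitted both directions against DMSO.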

[11] = ATG_TCF_b_cat_CIS: Attagene CIS-FACTORIAL HepG2 Assay for human T-Cell-Factor with beta-catenin (TCF/b-cat) (AID 2282965); conditions: HepG2 TCF/beta-catenin cis-reporter transcription, actives raise or lower the signal
Procedure, shortened: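 Using capillary electrophoresis as the read-out, labelled reporter cDNA fragments from transiently transfected HepG2 were sized and quantified. Exposure lasted 24 hours; activity in either direction was referenced to DMSO.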

[12] = ATG_TAL_CIS: Attagene CIS-FACTORIAL HepG2 Assay for human TAL Basal Promoter (AID 2282966); conditions: HepG2 Attagene cis-factorial TAL promoter reporter; actives raise or lower the signal;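 note: background control endpoint measuring basal TAL promoter reporter mRNA not a specific factor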
Procedure, shortened: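 Background-control endpoint: basal TAL promoter reporter transcripts in transiently transfected HepG2, measured 24 h after dosing. Read-out by RT-PCR with fluorescent primer extension and capillary electrophoresis; gain or loss of signal fitted relative to DMSO.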

[13] = ATG_TGFb_CIS: Attagene CIS-FACTORIAL HepG2 Assay for human Transforming Growth Factor (TGF) (AID 2282967); conditions: HepG2 Attagene CIS TGFb reporter, mRNA transcription; actives raise or lower the signal
Procedure, shortened: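 Cells were dosed for 24 hours, after which total RNA was reverse-transcribed and reporter sequences amplified, labeled and sized by capillary electrophoresis. Activity was fitted in both directions against DMSO.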

[14] = biological target: Estrogen receptor (Homo sapiens) (UniProt P03372); test: ATG_ERa_TRANS: Attagene TRANS-FACTORIAL HepG2 Assay for human Estrogen Receptor alpha (ERa) (AID 2282970; active = hit-call score of the fitted dose curve at least 0.9, where 1 is the maximum); conditions: HepG2 Attagene TRANS ERa GAL4 reporter, mRNA
Procedure, shortened: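 Reporter transcripts were measured 24 h after dosing by RT-PCR with fluorescent primer extension and capillary electrophoresis. The system is transiently transfected HepG2 expressing exogenous NR-Gal4 chimeras driving GAL4-UAS reporters; DMSO is the baseline.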

[15] = biological target: X-box-binding protein 1 (Homo sapiens) (UniProt P17861); test: ATG_Xbp1_CIS: Attagene CIS-FACTORIAL HepG2 Assay for human X-box Binding Protein 1 (XBP1) (AID 2282972); conditions: HepG2 XBP1 cis-element reporter, Attagene multiplex; actives raise or lower the signal
Procedure, shortened: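 Multiplexed cis-reporter readout in transfected HepG2 liver cells. Exposure lasted 24 hours. Activity in either direction was fitted against DMSO as negative control and baseline.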

[16] = ATG_M_19_TRANS: Attagene TRANS-FACTORIAL HepG2 Assay for M19 Transcription Factor (Internal Marker) (AID 2282974; active = hit-call score of the fitted dose curve at least 0.9, where 1 is the maximum); conditions: HepG2 Attagene TRANS-FACTORIAL M19 internal marker reporter
Procedure, shortened: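 Measured here: internal-marker reporter transcript from HepG2 cells transfected with MRTUs, harvested at 24 h. cDNA PCR products were 6-FAM labelled by primer extension, cut with HpaI for 2 h at 37 C, and resolved by CE.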

[17] = biological target: Estrogen-related receptor gamma (Homo sapiens) (UniProt P62508); test: ATG_ERRg_TRANS: Attagene TRANS-FACTORIAL HepG2 Assay for human Estrogen-Related Receptor gamma (ERRg) (AID 2282977; active = hit-call score of the fitted dose curve at least 0.9, where 1 is the maximum;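 note: hits increase reporter signal over DMSO so potencies reflect activators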); conditions: HepG2 Attagene TRANS reporter, ERRg transactivation
Procedure, shortened: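 Exogenous NR-Gal4 chimera activity measured as reporter transcript induction after 24 h in transiently transfected HepG2 cells. RNA reverse-transcribed, PCR-amplified, 6-FAM-labelled and resolved by capillary electrophoresis; increase over DMSO baseline.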

Measured: AC50

Chain of Transcription factor Sp1 (Homo sapiens) (P08047 whole entry, looked up): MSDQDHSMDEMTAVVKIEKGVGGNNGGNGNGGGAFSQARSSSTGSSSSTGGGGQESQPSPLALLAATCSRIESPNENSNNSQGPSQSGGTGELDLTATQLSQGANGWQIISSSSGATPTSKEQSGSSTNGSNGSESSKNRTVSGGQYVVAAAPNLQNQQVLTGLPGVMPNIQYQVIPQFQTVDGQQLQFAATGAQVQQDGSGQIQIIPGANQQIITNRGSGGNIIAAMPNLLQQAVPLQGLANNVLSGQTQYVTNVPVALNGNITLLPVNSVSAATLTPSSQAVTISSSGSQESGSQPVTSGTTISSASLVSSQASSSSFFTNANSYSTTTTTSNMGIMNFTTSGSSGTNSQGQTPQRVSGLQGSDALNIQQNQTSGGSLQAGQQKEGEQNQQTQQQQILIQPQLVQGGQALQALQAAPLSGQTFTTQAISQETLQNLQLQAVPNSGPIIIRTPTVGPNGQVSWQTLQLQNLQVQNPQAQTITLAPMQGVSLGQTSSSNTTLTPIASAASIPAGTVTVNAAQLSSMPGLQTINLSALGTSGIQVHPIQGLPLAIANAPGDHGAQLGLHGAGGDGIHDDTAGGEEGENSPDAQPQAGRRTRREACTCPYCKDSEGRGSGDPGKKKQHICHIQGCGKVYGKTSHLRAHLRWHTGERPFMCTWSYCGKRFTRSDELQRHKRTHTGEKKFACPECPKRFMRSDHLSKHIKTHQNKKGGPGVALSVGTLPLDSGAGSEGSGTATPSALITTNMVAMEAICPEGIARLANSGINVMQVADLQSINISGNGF
Chain of Signal transducer and activator of transcription 3 (Homo sapiens) (P40763 whole entry, looked up): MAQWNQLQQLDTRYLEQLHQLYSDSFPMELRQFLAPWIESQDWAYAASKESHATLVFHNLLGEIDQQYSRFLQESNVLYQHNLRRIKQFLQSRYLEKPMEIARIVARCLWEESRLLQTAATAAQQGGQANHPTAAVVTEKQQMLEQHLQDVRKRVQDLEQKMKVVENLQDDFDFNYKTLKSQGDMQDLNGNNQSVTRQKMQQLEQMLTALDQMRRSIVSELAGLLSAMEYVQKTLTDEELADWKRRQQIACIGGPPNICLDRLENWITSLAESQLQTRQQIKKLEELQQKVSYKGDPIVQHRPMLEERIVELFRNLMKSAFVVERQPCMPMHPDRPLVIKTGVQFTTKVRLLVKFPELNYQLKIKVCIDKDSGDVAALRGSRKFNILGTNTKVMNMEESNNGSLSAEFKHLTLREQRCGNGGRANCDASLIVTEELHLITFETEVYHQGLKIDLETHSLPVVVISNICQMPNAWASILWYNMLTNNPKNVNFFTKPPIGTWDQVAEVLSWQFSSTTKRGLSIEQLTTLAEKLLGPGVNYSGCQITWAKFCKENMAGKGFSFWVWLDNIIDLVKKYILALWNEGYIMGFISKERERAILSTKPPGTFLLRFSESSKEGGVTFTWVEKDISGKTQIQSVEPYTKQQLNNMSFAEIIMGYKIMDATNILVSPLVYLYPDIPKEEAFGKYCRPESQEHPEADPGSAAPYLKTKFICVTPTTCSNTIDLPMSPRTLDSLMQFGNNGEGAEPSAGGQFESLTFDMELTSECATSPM
Chain of Estrogen receptor (Homo sapiens) (P03372 whole entry, looked up, the tested form may be a part): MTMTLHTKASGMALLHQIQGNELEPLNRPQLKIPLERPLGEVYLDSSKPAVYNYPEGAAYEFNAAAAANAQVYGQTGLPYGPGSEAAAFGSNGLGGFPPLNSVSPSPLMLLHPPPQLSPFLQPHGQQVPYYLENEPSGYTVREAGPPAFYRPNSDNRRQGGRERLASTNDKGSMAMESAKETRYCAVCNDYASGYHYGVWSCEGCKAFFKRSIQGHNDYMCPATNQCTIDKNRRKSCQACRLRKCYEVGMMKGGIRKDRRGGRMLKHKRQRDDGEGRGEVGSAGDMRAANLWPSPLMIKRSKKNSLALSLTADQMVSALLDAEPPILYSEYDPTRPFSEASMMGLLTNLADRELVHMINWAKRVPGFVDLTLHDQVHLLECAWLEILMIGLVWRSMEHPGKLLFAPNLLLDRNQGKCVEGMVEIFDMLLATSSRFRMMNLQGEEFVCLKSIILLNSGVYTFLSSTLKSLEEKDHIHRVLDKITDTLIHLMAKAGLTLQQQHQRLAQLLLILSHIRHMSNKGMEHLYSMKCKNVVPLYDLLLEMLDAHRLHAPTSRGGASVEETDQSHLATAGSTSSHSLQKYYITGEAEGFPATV
Chain of X-box-binding protein 1 (Homo sapiens) (P17861 whole entry, looked up): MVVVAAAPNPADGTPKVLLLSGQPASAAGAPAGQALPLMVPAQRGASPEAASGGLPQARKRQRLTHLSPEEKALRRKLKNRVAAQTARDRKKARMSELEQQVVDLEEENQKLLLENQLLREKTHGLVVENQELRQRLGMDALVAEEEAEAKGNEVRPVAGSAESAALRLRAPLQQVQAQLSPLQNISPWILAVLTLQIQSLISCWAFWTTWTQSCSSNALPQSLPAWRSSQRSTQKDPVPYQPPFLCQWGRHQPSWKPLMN
Chain of Paired box protein Pax-6 (Homo sapiens) (P26367 whole entry, looked up): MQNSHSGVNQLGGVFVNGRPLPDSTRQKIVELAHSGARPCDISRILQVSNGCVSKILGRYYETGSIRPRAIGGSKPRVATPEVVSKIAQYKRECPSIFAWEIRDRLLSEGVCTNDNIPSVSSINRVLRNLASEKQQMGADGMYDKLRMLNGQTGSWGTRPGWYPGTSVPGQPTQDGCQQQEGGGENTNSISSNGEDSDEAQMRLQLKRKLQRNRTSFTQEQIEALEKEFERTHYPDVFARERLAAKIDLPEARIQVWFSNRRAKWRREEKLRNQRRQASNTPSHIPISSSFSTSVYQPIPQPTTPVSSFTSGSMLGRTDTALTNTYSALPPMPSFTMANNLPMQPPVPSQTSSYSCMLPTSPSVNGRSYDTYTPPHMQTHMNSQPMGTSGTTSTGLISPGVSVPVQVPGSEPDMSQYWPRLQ
Chain of Estrogen-related receptor gamma (Homo sapiens) (P62508 whole entry, looked up, the tested form may be a part): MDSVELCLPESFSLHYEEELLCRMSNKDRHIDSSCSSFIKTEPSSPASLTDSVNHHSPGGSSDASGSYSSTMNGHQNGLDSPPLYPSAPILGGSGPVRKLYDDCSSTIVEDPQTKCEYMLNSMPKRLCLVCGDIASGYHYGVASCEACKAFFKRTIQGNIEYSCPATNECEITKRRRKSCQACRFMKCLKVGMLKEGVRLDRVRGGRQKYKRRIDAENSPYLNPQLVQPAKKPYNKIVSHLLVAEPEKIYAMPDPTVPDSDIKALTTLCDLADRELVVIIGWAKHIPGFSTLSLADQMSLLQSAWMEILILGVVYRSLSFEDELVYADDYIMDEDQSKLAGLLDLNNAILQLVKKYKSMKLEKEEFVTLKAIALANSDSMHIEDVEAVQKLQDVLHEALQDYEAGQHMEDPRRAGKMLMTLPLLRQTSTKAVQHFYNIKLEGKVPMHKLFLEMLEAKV

CCON=C(CC)C1=C(O)CC(c2c(C)cc(C)cc2C)CC1=O (stereo unspecified)
active: [3] 34.9 µM
inactive: [1] | [2] | [4] | [5] | [6] | [7] | [8] | [9] | [10] | [11] | [12] | [13] | [14] | [15]

O=C(Nc1ccccc1)Nc1ccnc(Cl)c1
active: [4] 22.6 µM | [5] 67.2 µM | [6] 11.9 µM | [7] 24.9 µM | [8] 13.1 µM
inactive: [2] | [3] | [9] | [10] | [11] | [12] | [13] | [14] | [15] | [16] | [17]
